This is an account of results in publication PMC4081100, “A DNA-binding-site landscape and regulatory network analysis for NAC transcription factors in Arabidopsis thaliana”.

Assay in all cases: universal protein binding microarray (PBM); transcription factors of Arabidopsis thaliana; high values mean tight binding
One experiment addresses T1, GST-ANAC092(1-176) (Arabidopsis thaliana, UniProt Q9FKA0 1-176).
T1 sequence: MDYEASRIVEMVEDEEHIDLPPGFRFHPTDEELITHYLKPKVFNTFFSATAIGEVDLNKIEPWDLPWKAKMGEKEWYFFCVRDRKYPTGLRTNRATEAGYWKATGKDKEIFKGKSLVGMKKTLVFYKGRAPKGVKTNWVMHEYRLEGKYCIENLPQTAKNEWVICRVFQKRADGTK
The note with it: protein: recombinant; tags: GST; chain copies: 2; dsDNA, one strand shown. Put shortly:
(§1)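 Binding is expressed as the normalised enrichment score (E-score). Proteins carrying a GST tag, whether NAC-domain, full-length or DNA-binding-domain forms, were induced in cells, and zinc acetate was added for zinc-finger proteins. After purification on glutathione–Sepharose 4B and quantification by A280 or anti-GST western blot, each was applied in duplicate at 200 to 500 nM final to custom all-10-mer Agilent 4 × 180K arrays made double-stranded by primer extension. Gapped and ungapped 8-mers were scored.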

For another experiment, the target named is GST-NTL6(1-168) (Arabidopsis thaliana, UniProt Q9SCK6 1-168). The note with it: protein: recombinant; tags: GST; chain copies: 2; dsDNA, one strand shown. Put shortly: as §1
The target in the next experiment is T2, GST-ANAC019 NAC domain (Arabidopsis thaliana, UniProt Q9C932 14-162).
T2 sequence: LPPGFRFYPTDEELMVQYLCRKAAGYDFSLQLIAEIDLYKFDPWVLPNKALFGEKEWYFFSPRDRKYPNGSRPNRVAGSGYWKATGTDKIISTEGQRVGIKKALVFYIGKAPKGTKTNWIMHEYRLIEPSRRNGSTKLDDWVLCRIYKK
The note with it: protein: recombinant; tags: GST; chain copies: 2; dsDNA, one strand shown. Summed up: as §1

The next experiment has as its target T3, GST-ANAC055(1-171) (Arabidopsis thaliana, UniProt Q9LDY8 1-171).
T3 sequence: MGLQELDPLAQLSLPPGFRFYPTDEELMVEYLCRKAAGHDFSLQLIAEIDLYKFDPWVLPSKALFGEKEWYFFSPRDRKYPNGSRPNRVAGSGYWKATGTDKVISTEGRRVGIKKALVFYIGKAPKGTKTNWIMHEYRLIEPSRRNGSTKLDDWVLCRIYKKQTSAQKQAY
The note with it: protein: recombinant; tags: GST; chain copies: 2; dsDNA, one strand shown. Summed up:
as §1

Another experiment deals with T4, GST-ATAF1 NAC domain (Arabidopsis thaliana, UniProt Q39013 7-158).
T4 sequence: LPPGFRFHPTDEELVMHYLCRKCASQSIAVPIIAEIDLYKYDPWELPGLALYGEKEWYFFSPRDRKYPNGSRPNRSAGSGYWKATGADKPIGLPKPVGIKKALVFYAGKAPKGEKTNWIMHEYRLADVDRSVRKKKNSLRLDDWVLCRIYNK
The note with it: protein: recombinant; tags: GST; chain copies: 2; dsDNA, one strand shown. Summed up:
as §1

The target in experiment [1] is T5, GST-ANAC092(1-285) full length (Arabidopsis thaliana, UniProt Q9FKA0 1-285).
T5 sequence: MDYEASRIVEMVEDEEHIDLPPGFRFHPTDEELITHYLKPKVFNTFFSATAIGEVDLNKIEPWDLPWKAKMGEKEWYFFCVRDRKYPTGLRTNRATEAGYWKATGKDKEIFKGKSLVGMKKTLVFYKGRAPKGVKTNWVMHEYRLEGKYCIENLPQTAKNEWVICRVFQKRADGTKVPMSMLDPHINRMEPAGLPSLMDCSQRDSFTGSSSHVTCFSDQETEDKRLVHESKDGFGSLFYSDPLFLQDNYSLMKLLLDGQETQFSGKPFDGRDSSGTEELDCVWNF
The note with it: protein: recombinant; tags: GST; chain copies: 2; dsDNA, one strand shown. Put shortly:
as §1

The next experiment addresses T6, GST-NAP(1-166) (Arabidopsis thaliana, UniProt O49255 1-166).
T6 sequence: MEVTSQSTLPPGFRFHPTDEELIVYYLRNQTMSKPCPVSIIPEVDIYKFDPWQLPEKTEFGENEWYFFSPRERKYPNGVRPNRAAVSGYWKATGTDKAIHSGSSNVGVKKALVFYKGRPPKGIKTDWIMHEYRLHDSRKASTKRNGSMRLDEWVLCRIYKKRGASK
The note with it: protein: recombinant; tags: GST; chain copies: 2; dsDNA, one strand shown. Summed up: as §1

The target of another experiment is T7, GST-NST2(1-184) (Arabidopsis thaliana, UniProt Q9M274 1-184).
T7 sequence: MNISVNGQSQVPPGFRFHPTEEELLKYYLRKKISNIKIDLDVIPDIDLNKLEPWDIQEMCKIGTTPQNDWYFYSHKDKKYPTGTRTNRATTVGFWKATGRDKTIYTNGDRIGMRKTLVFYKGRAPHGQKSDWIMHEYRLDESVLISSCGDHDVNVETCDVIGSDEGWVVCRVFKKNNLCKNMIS
The note with it: protein: recombinant; tags: GST; chain copies: 2; dsDNA, one strand shown. Put shortly:
as §1

The target of another experiment is T8, GST-SND1(1-203) (Arabidopsis thaliana, UniProt Q9LPI7 1-203).
T8 sequence: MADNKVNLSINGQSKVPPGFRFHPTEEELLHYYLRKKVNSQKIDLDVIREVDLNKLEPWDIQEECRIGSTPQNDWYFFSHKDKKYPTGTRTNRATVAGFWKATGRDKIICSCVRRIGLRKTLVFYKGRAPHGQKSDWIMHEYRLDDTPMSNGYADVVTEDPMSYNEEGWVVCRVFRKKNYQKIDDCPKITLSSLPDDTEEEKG
The note with it: protein: recombinant; tags: GST; chain copies: 2; dsDNA, one strand shown. Summed up: as §1

A further experiment concerns the target T9, GST-VND3 NAC domain (Arabidopsis thaliana, UniProt Q9FH59 12-162).
T9 sequence: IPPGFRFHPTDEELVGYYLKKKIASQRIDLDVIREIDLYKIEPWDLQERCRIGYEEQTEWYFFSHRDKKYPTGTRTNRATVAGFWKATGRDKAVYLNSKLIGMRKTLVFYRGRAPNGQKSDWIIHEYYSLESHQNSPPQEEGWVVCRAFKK
The note with it: protein: recombinant; tags: GST; chain copies: 2; dsDNA, one strand shown. Summed up:
as §1

In a further experiment the target is T10, GST-VND7 NAC domain (Arabidopsis thaliana, UniProt Q9C8W9 9-158).
T10 sequence: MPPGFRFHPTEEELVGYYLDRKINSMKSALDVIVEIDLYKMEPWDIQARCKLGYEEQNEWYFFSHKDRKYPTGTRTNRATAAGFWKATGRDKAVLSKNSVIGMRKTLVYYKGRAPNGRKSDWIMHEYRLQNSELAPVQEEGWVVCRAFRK
The note with it: protein: recombinant; tags: GST; chain copies: 2; dsDNA, one strand shown. Put shortly:
as §1

A further experiment has as its target T11, GST-NTL8 NAC domain (Arabidopsis thaliana, UniProt Q9XIN7 14-156).
T11 sequence: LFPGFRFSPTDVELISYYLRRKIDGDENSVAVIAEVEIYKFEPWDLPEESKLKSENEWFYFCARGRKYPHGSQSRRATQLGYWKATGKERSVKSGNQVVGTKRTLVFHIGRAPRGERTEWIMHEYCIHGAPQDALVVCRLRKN
The note with it: protein: recombinant; tags: GST; chain copies: 2; dsDNA, one strand shown. Put shortly: as §1

For the next experiment, the target named is GST-WRKY1(266-371) (Arabidopsis thaliana, UniProt Q9SI37 266-371). The note with it: protein: recombinant; tags: GST; dsDNA, one strand shown. Put shortly:
as §1

Sequence of GST-NTL6(1-168) (Q9SCK6 1-168): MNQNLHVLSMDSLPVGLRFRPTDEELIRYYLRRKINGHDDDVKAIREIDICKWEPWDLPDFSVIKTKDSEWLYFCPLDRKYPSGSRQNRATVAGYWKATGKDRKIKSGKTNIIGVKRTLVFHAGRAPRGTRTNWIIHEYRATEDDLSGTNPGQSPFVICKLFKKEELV
Sequence of GST-WRKY1(266-371) (Q9SI37 266-371): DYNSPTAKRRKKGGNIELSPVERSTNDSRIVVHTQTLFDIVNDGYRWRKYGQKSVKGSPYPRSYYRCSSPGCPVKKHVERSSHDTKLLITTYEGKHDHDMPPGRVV

As for GTACGTTA, the binding signal with GST-ANAC092(1-176) turned out to be 0.42 E-score; with GST-NTL6(1-168), 0.0779 E-score; with GST-ANAC019 NAC domain it was 0.0888 E-score; in the experiment with GST-ANAC055(1-171), 0.226 E-score; with GST-ATAF1 NAC domain, 0.325 E-score; in experiment [1], 0.426 E-score. Further, the binding signal worked out at 0.173 E-score with GST-NAP(1-166); 0.316 E-score with GST-NST2(1-184); 0.415 E-score with GST-SND1(1-203); 0.253 E-score with GST-VND3 NAC domain; 0.148 E-score with GST-VND7 NAC domain.
In the case of AATACGCA, the binding signal with GST-ANAC092(1-176) was found to be 0.411 E-score; with GST-NTL6(1-168), 0.109 E-score; with GST-ANAC019 NAC domain, 0.196 E-score; in the experiment with GST-ANAC055(1-171) it was 0.293 E-score; with GST-ATAF1 NAC domain, 0.142 E-score; in experiment [1], 0.431 E-score. Also, the binding signal with GST-NAP(1-166) was 0.221 E-score; in the experiment with GST-NST2(1-184), 0.206 E-score; with GST-SND1(1-203) it was 0.356 E-score; in the experiment with GST-VND3 NAC domain, 0.314 E-score; with GST-VND7 NAC domain it was 0.259 E-score.
In the case of ACGCAACC, the binding signal worked out at 0.483 E-score with GST-ANAC092(1-176); 0.455 E-score with GST-ANAC019 NAC domain; 0.421 E-score with GST-ANAC055(1-171); 0.428 E-score with GST-ATAF1 NAC domain; 0.492 E-score in experiment [1]; 0.478 E-score in the experiment with GST-NAP(1-166). Moreover, the binding signal in the experiment with GST-NST2(1-184) amounted to 0.434 E-score; with GST-NTL8 NAC domain, 0.146 E-score; with GST-SND1(1-203), 0.481 E-score; in the experiment with GST-VND3 NAC domain, 0.416 E-score; in the experiment with GST-VND7 NAC domain, 0.443 E-score; with GST-WRKY1(266-371), 0.107 E-score.
Take CAAAGTCA: the binding signal came to 0.0622 E-score with GST-ANAC055(1-171); 0.0505 E-score in experiment [1]; 0.0515 E-score in the experiment with GST-SND1(1-203); 0.0817 E-score in the experiment with GST-VND3 NAC domain; 0.0536 E-score with GST-VND7 NAC domain; 0.454 E-score in the experiment with GST-WRKY1(266-371).
As to ATGTCAAC, the binding signal with GST-NTL6(1-168) is 0.0563 E-score; with GST-ANAC055(1-171) it was 0.133 E-score; in the experiment with GST-ATAF1 NAC domain, 0.127 E-score; with GST-NAP(1-166), 0.106 E-score; in the experiment with GST-NST2(1-184), 0.0828 E-score; with GST-SND1(1-203), 0.0631 E-score. The binding signal in the experiment with GST-VND3 NAC domain is 0.089 E-score; in the experiment with GST-VND7 NAC domain, 0.124 E-score; in the experiment with GST-WRKY1(266-371) it was 0.443 E-score.
Turning to CGTCAACG, the binding signal with GST-ANAC092(1-176) turned out to be 0.117 E-score; in the experiment with GST-ANAC019 NAC domain, 0.109 E-score; with GST-ATAF1 NAC domain it was 0.0746 E-score; in experiment [1] it was 0.159 E-score; with GST-NAP(1-166) it was 0.108 E-score; with GST-SND1(1-203), 0.0973 E-score. The binding signal in the experiment with GST-VND3 NAC domain worked out at 0.0692 E-score; in the experiment with GST-VND7 NAC domain, 0.0989 E-score; with GST-WRKY1(266-371) it was 0.47 E-score.
Regarding AAAGTCAT, the binding signal with GST-ATAF1 NAC domain worked out at 0.14 E-score; in experiment [1], 0.119 E-score; with GST-NAP(1-166), 0.0502 E-score; with GST-NST2(1-184) it was 0.0576 E-score; with GST-SND1(1-203) it was 0.162 E-score; with GST-VND3 NAC domain, 0.0602 E-score. Further, the binding signal with GST-VND7 NAC domain came out at 0.121 E-score; with GST-WRKY1(266-371), 0.428 E-score.
For GTTGACTA, the binding signal came to 0.072 E-score in the experiment with GST-NTL6(1-168); 0.079 E-score with GST-ANAC019 NAC domain; 0.0652 E-score with GST-ANAC055(1-171); 0.103 E-score with GST-ATAF1 NAC domain; 0.133 E-score in [1]; 0.062 E-score with GST-SND1(1-203). In addition, the binding signal with GST-VND3 NAC domain was 0.158 E-score; with GST-VND7 NAC domain, 0.0849 E-score; in the experiment with GST-WRKY1(266-371) it was 0.49 E-score.
Turning to TAAGGTCA, the binding signal was found to be 0.242 E-score with GST-NTL6(1-168); 0.094 E-score with GST-ATAF1 NAC domain; 0.14 E-score in the experiment with GST-NAP(1-166); 0.0905 E-score in the experiment with GST-NTL8 NAC domain; 0.132 E-score with GST-SND1(1-203); 0.223 E-score in the experiment with GST-VND3 NAC domain. Further, the binding signal was 0.143 E-score in the experiment with GST-VND7 NAC domain and 0.441 E-score in the experiment with GST-WRKY1(266-371).
